{"source": "the supplement of paper PMC3334620", "note": "The full ranking holds about 33,000 sequences; the median of “E-score (-0.5 to 0.5)” is about -0.041, and the highest 2% start at about 0.37. Shown is part of a subset that was picked to be rich in the highest values."}
{"target": "T1, Ecm22 (UniProt Q05958)", "T1 sequence": "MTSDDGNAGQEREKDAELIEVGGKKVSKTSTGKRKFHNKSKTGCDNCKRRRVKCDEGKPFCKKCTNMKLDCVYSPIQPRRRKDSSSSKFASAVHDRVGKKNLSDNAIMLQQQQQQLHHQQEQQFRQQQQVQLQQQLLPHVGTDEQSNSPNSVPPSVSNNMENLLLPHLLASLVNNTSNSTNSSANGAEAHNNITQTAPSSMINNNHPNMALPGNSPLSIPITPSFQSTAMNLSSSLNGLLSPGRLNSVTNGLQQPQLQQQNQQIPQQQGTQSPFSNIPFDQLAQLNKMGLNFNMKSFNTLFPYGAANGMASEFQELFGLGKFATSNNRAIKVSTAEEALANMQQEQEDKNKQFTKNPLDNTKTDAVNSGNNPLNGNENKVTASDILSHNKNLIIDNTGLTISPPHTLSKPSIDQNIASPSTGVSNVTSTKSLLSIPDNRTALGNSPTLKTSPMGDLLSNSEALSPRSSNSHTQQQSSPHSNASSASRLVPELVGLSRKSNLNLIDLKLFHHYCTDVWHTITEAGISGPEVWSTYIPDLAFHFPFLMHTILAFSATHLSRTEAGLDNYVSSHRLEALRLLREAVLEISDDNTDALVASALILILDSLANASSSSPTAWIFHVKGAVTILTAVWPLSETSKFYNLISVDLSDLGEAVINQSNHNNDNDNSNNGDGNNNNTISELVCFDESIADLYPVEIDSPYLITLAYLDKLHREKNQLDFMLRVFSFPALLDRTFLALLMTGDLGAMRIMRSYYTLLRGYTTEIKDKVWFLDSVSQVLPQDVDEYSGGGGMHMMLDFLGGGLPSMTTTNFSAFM", "experiment": "PBM E-score (8-mer binding enrichment) (E-score (-0.5 to 0.5)); higher = stronger / more preferred TF binding", "conditions": "protein concentration: 200 nM; construct: GST-full length", "experimental": "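Universal 'all 10-mer' protein binding microarrays (Agilent AMADID 015681) probed with GST-tagged S. cerevisiae TFs (full-length or DBD) made by in vitro transcription/translation (PURExpress), about 100-200 nM. Bound TF was detected with fluorescent anti-GST. Each ungapped 8-mer (which stands for itself and its reverse complement) is scored by the PBM enrichment score (E-score), a modified Wilcoxon-Mann-Whitney statistic from -0.5 to +0.5, computed with the Universal PBM Analysis Suite. Scale: above 0.35 generally sequence-specific binding.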"}
{"sequence": "GTCGTAAC", "PBM E-score": 0.397}
{"sequence": "ACCGAGTA", "PBM E-score": 0.286}
{"sequence": "CAGCCGGC", "PBM E-score": 0.0272}
{"sequence": "CGTACGAG", "PBM E-score": 0.473}
{"sequence": "AGACCACG", "PBM E-score": -0.221}
{"sequence": "CCACGAAC", "PBM E-score": 0.201}
{"sequence": "CCCGACCC", "PBM E-score": 0.092}
{"sequence": "ACCGAAAT", "PBM E-score": 0.15}
{"sequence": "GAGGCTCA", "PBM E-score": -0.237}
{"sequence": "CACGAACC", "PBM E-score": 0.0995}
{"sequence": "TAAAGCGA", "PBM E-score": 0.213}
{"sequence": "CTTTATAC", "PBM E-score": 0.23}
{"sequence": "CACGGTAC", "PBM E-score": 0.113}
{"sequence": "AGCATACT", "PBM E-score": 0.0121}
{"sequence": "AGTACCTA", "PBM E-score": -0.104}
{"sequence": "AAGCTGCA", "PBM E-score": -0.0356}
{"sequence": "AGACGAAA", "PBM E-score": 0.194}
{"sequence": "GGGGTTAC", "PBM E-score": 0.0772}
{"sequence": "ACACCCCT", "PBM E-score": -0.271}
{"sequence": "CATTGGCG", "PBM E-score": -0.239}
{"sequence": "GACCAGGC", "PBM E-score": -0.228}
{"sequence": "AGTACCGA", "PBM E-score": 0.0799}
{"sequence": "AACCGAGC", "PBM E-score": 0.355}
{"sequence": "ACGAAACG", "PBM E-score": 0.411}
{"sequence": "ACGAAGCA", "PBM E-score": 0.378}
{"sequence": "CTTTGGAC", "PBM E-score": -0.0902}
{"sequence": "AGTACCCA", "PBM E-score": -0.208}
{"sequence": "AGCTACGA", "PBM E-score": 0.394}
{"sequence": "CTTTCTCA", "PBM E-score": 0.00463}
{"sequence": "CGGCTCAC", "PBM E-score": -0.0852}
{"sequence": "ATAAACGG", "PBM E-score": 0.408}
{"sequence": "CGGTCGGA", "PBM E-score": 0.0409}
{"sequence": "CCAGTTGC", "PBM E-score": -0.196}
{"sequence": "AATGCAGA", "PBM E-score": -0.0678}
{"sequence": "AACGAATA", "PBM E-score": 0.371}
{"sequence": "ATGAGAGA", "PBM E-score": -0.0934}
{"sequence": "GATAGACC", "PBM E-score": 0.0888}
{"sequence": "ACGTAGTC", "PBM E-score": -0.158}
{"sequence": "CGAAACGC", "PBM E-score": 0.0992}
{"sequence": "AGTCGTCC", "PBM E-score": -0.0209}
{"sequence": "AAAACGTA", "PBM E-score": 0.164}
{"sequence": "AACGAAAT", "PBM E-score": 0.4}
{"sequence": "AAAGGAGT", "PBM E-score": -0.131}
{"sequence": "AAATACGC", "PBM E-score": 0.194}
{"sequence": "CCGGTTAA", "PBM E-score": 0.132}
{"sequence": "CGTCGTCC", "PBM E-score": -0.054}
{"sequence": "GGGTCCTA", "PBM E-score": -0.218}
{"sequence": "AAGTGGCC", "PBM E-score": -0.248}
{"sequence": "GACGATGC", "PBM E-score": -0.0114}
{"sequence": "AGTAGCGA", "PBM E-score": 0.153}
{"sequence": "ACGACTCA", "PBM E-score": 0.238}
{"sequence": "CGTATAAA", "PBM E-score": 0.477}
{"sequence": "ACGAGATC", "PBM E-score": 0.433}
{"sequence": "CACGTTAA", "PBM E-score": 0.00208}
{"sequence": "ATCGTTTC", "PBM E-score": 0.365}
{"sequence": "CACGAATG", "PBM E-score": 0.052}
{"sequence": "GATCGTGC", "PBM E-score": "0.0469"}
{"sequence": "GGTTCGAC", "PBM E-score": 0.0422}
{"sequence": "CGGGACGC", "PBM E-score": -0.0663}
{"sequence": "AGGTGCTG", "PBM E-score": -0.371}
{"sequence": "AGCGTACC", "PBM E-score": 0.251}
{"sequence": "CGATCTAC", "PBM E-score": 0.184}
{"sequence": "AGCGTTCC", "PBM E-score": 0.2}
{"sequence": "GTATCGAA", "PBM E-score": 0.161}
{"sequence": "AACGAACG", "PBM E-score": 0.437}
{"sequence": "GCACGTAC", "PBM E-score": 0.168}
{"sequence": "TCCGTACA", "PBM E-score": 0.379}
{"sequence": "CGTAAAAA", "PBM E-score": 0.404}
{"sequence": "CTAAGGGA", "PBM E-score": 0.0248}
{"sequence": "CCCCAGCA", "PBM E-score": -0.237}
{"sequence": "CAGGAACG", "PBM E-score": 0.463}
{"sequence": "ATTAACGG", "PBM E-score": 0.226}
{"sequence": "ATCGTAAT", "PBM E-score": 0.263}
{"sequence": "ATCTTTTC", "PBM E-score": -0.0858}
{"sequence": "CGTATCAA", "PBM E-score": 0.386}
{"sequence": "AACGATCC", "PBM E-score": 0.307}
{"sequence": "AGTACCGC", "PBM E-score": 0.148}
{"sequence": "ATAGGATC", "PBM E-score": -0.135}
{"sequence": "ACGCAAGG", "PBM E-score": -0.01}
{"sequence": "ACTGCTAC", "PBM E-score": 0.00971}
{"sequence": "GCGACCGA", "PBM E-score": 0.218}
{"sequence": "ATTTTACG", "PBM E-score": 0.392}
{"sequence": "ATTGCGCG", "PBM E-score": 0.148}
{"sequence": "AATCGTTC", "PBM E-score": 0.426}
{"sequence": "ATCGTTTA", "PBM E-score": 0.483}
{"sequence": "GACCCTCC", "PBM E-score": 0.00379}
{"sequence": "ACATAGCA", "PBM E-score": -0.131}
